# Measured values published in PubChem BioAssay.
# Assay: compound effects on multiple myeloma cell viability – MM1S, calcein-AM fluorescence, 48 h, basal, profiling panel (AID 1165);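 also: viability of MM1S multiple myeloma cells under basal unstimulated conditions; test concentration not given here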
# Settings: higher = more signal
row,Structure (SMILES),z-score
1,COC(=O)[C@@]1(Cc2ccc(F)cc2)[C@H]2c3cc(C(=O)N(C)C)n(CCc4ccc(O)c(O)c4)c3C[C@H]2CN1C(=O)c1ccccc1,0.287
2,CCOC(=O)C1=CC[C@@H](c2ccc(OC)cc2)N(S(=O)(=O)c2ccc(C)cc2)[C@H]1c1ccc(C)cc1,0.632
3,[N-]=[N+]=NCc1ccccc1[C@@H]1OC(c2ccc(OCCCO)cc2)=N[C@]1(Cc1ccccc1N=[N+]=[N-])C(=O)O,-1.82
4,COC(=O)[C@@]1(Cc2ccccc2)[C@H]2c3cc(C(=O)N(C)C)n(CCSC(=N)N)c3C[C@H]2CN1C(=O)c1ccccc1,-0.948
5,Cc1ccc(S[C@]2(C(=O)NC(C)C)CC(=O)N(C3CCCCC3)[C@@H]2c2ccc(CO)cc2I)cc1,-2.07
6,COC(=O)C(CC#Cc1ccc2c(c1)[C@]1(C(=O)N2)[C@H](C(=O)N2CCc3cc(OC)c(OC)cc3C2)[C@H]2C(=O)O[C@H](c3ccccc3)[C@H](c3ccccc3)N2[C@@H]1c1ccccc1OCCO)C(=O)OC,-0.151
7,C=CC[C@@]12N=C(c3ccc(OCCCO)cc3)O[C@@H]1c1ccccc1N(CCC)C2=O,-1.79
8,CCC(CC)C(O)C1C=CC2C(=O)N(c3ccccc3)C(=O)C2N1Nc1ccccc1F (stereo unspecified),1.38
9,C=C(COC)/C(=C/C[C@H](OC(C)=O)c1ccccc1OCCO)c1cc(C(=O)OC)ccc1OC,-3.06
10,CN(C)CCCC[C@@H]1NC(=O)[C@@H]2C[C@H](C(=O)NCCCCCN)[C@H](c3cccc(OCCO)c3)N2C1=O,-0.0351
11,COC(=O)C[C@H]1O[C@@]2(C[C@@H]1[Si](C)(C)C)C(=O)N(C)c1ccccc12,0.561
12,NC(=O)N1C(=O)C2C(C1=O)C1C=C(CCCO)C2C(C2CC2)N1Cc1sc2ccccc2c1Cl (stereo unspecified),-2.97
13,CCOC(=O)C1=CCC(c2cc3ccccc3[nH]2)N(CCN2CC(C(=O)OCC)=CCC2c2cc3ccccc3[nH]2)C1 (stereo unspecified),0.183
14,COCC(=C=CC[C@H](O)c1ccccc1OCCO)C[C@H](O)COCc1ccccc1,-2.02
15,COc1ccc([Si](C)(C)[C@@H]2[C@@H](CC(=O)N3CCC[C@H]3CO)O[C@]3(C(=O)N(Cc4ccc(N5CCOC5=O)cc4)c4ccccc43)[C@H]2C)cc1,-2.64
16,C=C(CCCC)C(=O)CC[C@H](OC(=O)c1ccccc1-c1ccccc1C(=O)O)c1ccc(OCCO)cc1,-3.19
17,COC(=O)[C@@]1(Cc2ccc(F)cc2)[C@H]2c3cc(C(=O)N4CCCC4)n(Cc4ccccn4)c3C[C@H]2CN1C(=O)c1ccccc1,-0.333
18,O=C1NC(=O)C2C1C=CC(C(O)c1ccc([N+](=O)[O-])cc1)N2Nc1ccccn1 (stereo unspecified),-0.492

row,Structure (SMILES),z-score
1,CCCC#C[Si](O[C@H](CC)c1cn(Cc2ccccc2)nn1)(C(C)C)C(C)C,-0.588
2,COCCCNC(=O)[C@@]1(CCC(=O)OC(C)(C)C)COC(c2ccc(OCCCO)cc2)=N1,-1.43
3,C=C(CCCC)/C(=C/C[C@H](OC(C)=O)c1cccc(OCCO)c1)c1cnc2ccccc2c1,-3.13
4,CN(C)C(=O)[C@]1(Cc2ccccc2)N=C(c2ccc(OCCCO)cc2)O[C@@H]1c1ccccc1CN=[N+]=[N-],-0.726
5,Cc1ccc(S[C@]2(C(=O)NCc3ccccc3)CC(=O)N(Cc3ccccc3C(F)(F)F)[C@@H]2c2ccc(CO)cc2)cc1,0.0811
6,CCCN1C(=O)[C@]2(CCC(=O)OC(C)(C)C)N=C(c3ccc(OCCCO)cc3)O[C@@H]2c2ccccc21,-3.41
7,C[N+](C)(C)CCCC[C@@H]1NC(=O)[C@H]2C[C@@H](C(=O)NCCCCCNC(=O)CS)[C@@H](c3cccc(OCCO)c3)N2C1=O,-0.631
8,CO[C@H]1O[C@H](CO)[C@@H](OC(=O)Nc2ccccc2-c2ccccc2)[C@H](OC(=O)Nc2ccccc2)[C@H]1OC(=O)Nc1ccccc1,-2.76
9,CC(C)=C1C(=O)C(c2ccccc2)=C2CN3C(=O)N(CCc4ccccc4)C(=O)[C@]3(C)[C@H]21,-2.06
10,C[C@]1(C(=O)O)c2ccccc2C(=O)N(Cc2cc(F)cc(C(F)(F)F)c2)[C@H]1c1ccc(CO)cc1,0.471
11,CN(C)CCCNC(=O)[C@@]1(Cc2ccccc2I)c2ccccc2C(=O)N(C2CCCCC2)[C@H]1c1ccc(CO)cc1,-3.78
12,C#CCN1[C@@H](Cc2ccccc2)C(=O)O[C@H](Cc2ccccc2)[C@@H]1/C=C/C1CC1,-2
13,CCCc1cc2c(n1CCc1ccc(Cl)cc1)C(C)C1CN(C(=O)c3ccccc3)C(C)(C(=O)OC)C21 (stereo unspecified),-3.25
14,CN1C(=O)[C@@H]2[C@@H](CC(COc3ccccc3)=C3[C@@H](CCc4ccccc4)OB(O)C[C@@H]32)C1=O,-2.31
15,CC(C)(C)OC(=O)CC[C@]1(C(=O)NCC(O)CO)N=C(c2ccc(OCCCO)cc2)O[C@H]1c1ccccc1N=[N+]=[N-] (stereo partly specified),-0.312
16,COc1ccc([Si](C)(C)[C@H]2[C@H](CC(=O)N3CCC[C@H]3CO)O[C@@]3(C(=O)N(Cc4ccc(N5CCCCC5=O)cc4)c4ccccc43)[C@@H]2C)cc1,-1.74
17,C=CCOC(=O)[C@H]1[C@@H]2C(=O)O[C@@H](c3ccccc3)[C@@H](c3ccccc3)N2[C@@H](c2ccc(OCCOC(=O)[C@@H]3C[C@@H]4C(=O)N[C@@H](CCCC[N+](C)(C)C)C(=O)N4[C@@H]3c3ccc(O)cc3)cc2)[C@]12C(=O)Nc1ccc(I)cc12,-2.9
18,O=C(NCc1ccc(F)cc1)[C@H]1C[C@H]2C(=O)N3CCC[C@H]3C(=O)N2[C@H]1c1ccc(O)cc1,-0.896
